According to the supplement of paper PMC10849652:
The full data set covers some 7,900 targets. This sample favours those with a hit. About 0.6% of all pairs of compound and target were hits.

Assays:
Assay in all cases: log2 fold change, soluble protein after heating vs DMSO (PISA); higher = thermal stabilisation; K562 cells, 10 uM, 30 min; active = over 0.2 and 3.5 SD of the protein, either way, in both replicates (recomputed)
erlotinib = compound: C#Cc1cccc(Nc2ncnc3cc(OCCOC)c(OCCOC)cc23)c1 [erlotinib]
Summary of the method: (§1)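 Soluble protein was defined as the supernatant after 21,000xg for 90 min. It came from K562 cells at 2×10^6 cells/mL given 10 μM compound for 30 min, heated in aliquots for 3 min across 48°C-58°C, pooled, and extracted in PBS with 0.5% NP-40 at 4°C, and was quantified by TMTpro 16plex LC-MS/MS with equalised channel sums. Thermal stability against control samples, from duplicates, is reported as log2 fold change.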

[1] = compound: C/C(=N\NC(=O)C1=CC(=CC=C1)S(=O)(=O)N2CCOCC2)/C3=C(C=CC(=C3)Cl)O
Summary of the method: as §1

[2] = compound: C1=CC(=C(C=C1Cl)C2=NC3=NC=CN=C3C(=N2)NC4=CC=NC=C4)F
Summary of the method: as §1

[3] = compound: C1=CC(=CC=C1C2=NC3=C(N2)C=C(C=C3)C(=O)N)OC4=CC=C(C=C4)Cl
Summary of the method: as §1

[4] = compound: C1=CC2=C(C=CC(=C2)/C=C\3/C(=O)NC(=NCC4=CC=CS4)S3)N=C1
Summary of the method: as §1

[5] = compound: C1=CC2=NC=CN=C2C=C1/C=C/3\C(=O)NC(=O)S3
Summary of the method: as §1

[6] = compound: C1=CC=C(C=C1)C2=NC(=C(N2)C3=CC=NC=C3)C4=CC(=C(C=C4)Cl)O
Summary of the method: as §1

[7] = compound: C1=CC=C2C(=C1)C3=NNC4=CC=CC(=C43)C2=O
Summary of the method: as §1

[8] = compound: C1CCN(C1)C(=O)NC2=CC=CC(=C2)NC3=NC=C(C(=N3)NCCC4=CN=CN4)Br
Summary of the method: as §1

[9] = compound: C1CN(CCC1(CC2=CC=C(C=C2)Cl)N)C3=NC=NC4=C3C=CN4
Summary of the method: as §1

IRAK-1-4 Inhibitor I = compound: C1COCCN1CCN2C3=CC=CC=C3N=C2NC(=O)C4=CC(=CC=C4)[N+](=O)[O-] [IRAK-1-4 Inhibitor I]
Summary of the method: as §1

ibrutinib = compound: C=CC(=O)N1CCC[C@@H](n2nc(-c3ccc(Oc4ccccc4)cc3)c3c(N)ncnc32)C1 [ibrutinib]
Summary of the method: as §1

[10] = compound: CC(=O)c1cnc2ccc(-c3cc(Cl)c(O)c(Cl)c3)nc2c1N[C@H]1CC[C@H](CN(C)C)CC1
Summary of the method: as §1

ralimetinib = compound: CC(C)(C)Cn1c(N)nc2ccc(-c3[nH]c(C(C)(C)C)nc3-c3ccc(F)cc3)nc21 [ralimetinib]
Summary of the method: as §1

[11] = compound: CC(C)(O)CC(=O)NCCn1ccc2ncnc(Nc3ccc(Oc4cccc(C(F)(F)F)c4)c(Cl)c3)c21
Summary of the method: as §1

[12] = compound: CC(C)C1=C2N=C(C=C(N2N=C1)NCC3=CC=CC=C3)NCCCCCCN
Summary of the method: as §1

[13] = compound: CC(C)C[C@@H](C=O)NC(=O)[C@H](CC(C)C)NC(=O)[C@H](CC(C)C)NC(=O)OCc1ccccc1
Summary of the method: as §1

pinometostat = compound: CC(C)N(C[C@H]1O[C@@H](n2cnc3c(N)ncnc32)[C@H](O)[C@@H]1O)[C@H]1C[C@@H](CCc2nc3cc(C(C)(C)C)ccc3[nH]2)C1 [pinometostat]
Summary of the method: as §1

[14] = compound: CC1=C(C(CC(=O)N1)C2=CC=C(C=C2)C(F)(F)F)C(=O)NC3=C(C=C4C(=C3)C=NN4)F
Summary of the method: as §1

[15] = compound: CC1=C(C2=C(C=C1)C(=O)C3=CC=CC=C3N2CCCN)C
Summary of the method: as §1

Measured: log2 fold change

MFN1 (UniProt Q8IWA4)
Sequence of UniProt Q8IWA4 (Q8IWA4 whole entry, looked up): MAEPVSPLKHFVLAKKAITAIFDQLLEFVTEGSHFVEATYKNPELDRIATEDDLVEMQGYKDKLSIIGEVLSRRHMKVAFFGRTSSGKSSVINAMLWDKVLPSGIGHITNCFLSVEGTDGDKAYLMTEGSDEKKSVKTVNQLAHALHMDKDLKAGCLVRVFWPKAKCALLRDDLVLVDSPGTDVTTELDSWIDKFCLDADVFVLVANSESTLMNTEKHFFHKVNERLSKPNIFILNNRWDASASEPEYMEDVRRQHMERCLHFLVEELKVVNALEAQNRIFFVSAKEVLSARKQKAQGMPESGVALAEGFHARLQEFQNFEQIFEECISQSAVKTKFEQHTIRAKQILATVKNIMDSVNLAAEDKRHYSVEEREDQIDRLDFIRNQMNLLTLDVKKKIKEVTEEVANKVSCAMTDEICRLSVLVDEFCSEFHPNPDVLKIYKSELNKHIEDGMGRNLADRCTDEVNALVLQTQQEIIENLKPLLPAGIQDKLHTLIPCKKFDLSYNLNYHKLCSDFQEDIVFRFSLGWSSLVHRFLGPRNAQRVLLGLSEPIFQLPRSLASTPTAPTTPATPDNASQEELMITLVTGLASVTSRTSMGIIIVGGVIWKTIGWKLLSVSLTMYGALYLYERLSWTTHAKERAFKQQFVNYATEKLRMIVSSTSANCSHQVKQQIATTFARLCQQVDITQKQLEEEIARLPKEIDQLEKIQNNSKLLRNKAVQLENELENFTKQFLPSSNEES
active: [12] -0.607
inactive: erlotinib -0.002 | [1] -0.026 | [2] 0.042 | [3] 0.001 | [4] 0.07 | [5] 0.347 | [6] -0.016 | [7] -0.015 | [8] 0.025 | [9] -0.039 | IRAK-1-4 Inhibitor I 0.057 | ibrutinib -0.009 | [10] -0.047 | ralimetinib -0.027 | [11] -0.043 | [13] 0.078 | pinometostat 0.018 | [14] 0.015 | [15] 0.098

IWS1 (UniProt Q96ST2)
inactive: erlotinib 0.029 | [1] 0.029 | [2] 0.091 | [3] 0 | [4] -0.033 | [5] 0.022 | [6] -0.013 | [7] -0.077 | [8] -0.067 | [9] -0.033 | IRAK-1-4 Inhibitor I -0.026 | ibrutinib -0.027 | ralimetinib -0.04 | [11] -0.09 | [12] 0.166 | [13] -0.04 | pinometostat 0.014 | [14] -0.044
active: [10] 0.492 | [15] -0.301

KRAS isoform 2 (UniProt P01116)
Sequence of UniProt P01116 (P01116 whole entry, looked up): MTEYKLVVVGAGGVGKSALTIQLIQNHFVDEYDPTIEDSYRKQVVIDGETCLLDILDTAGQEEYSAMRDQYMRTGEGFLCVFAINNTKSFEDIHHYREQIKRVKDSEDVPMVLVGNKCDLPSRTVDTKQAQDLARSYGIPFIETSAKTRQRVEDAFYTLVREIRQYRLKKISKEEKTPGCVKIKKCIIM
active: [13] 0.241
inactive: erlotinib -0.035 | [1] -0.011 | [2] 0.006 | [3] 0.029 | [4] 0.005 | [5] 0.019 | [6] 0.002 | [7] -0.03 | [8] 0.045 | [9] -0.084 | IRAK-1-4 Inhibitor I 0.045 | ibrutinib -0.035 | [10] -0.07 | ralimetinib 0.02 | [11] 0.101 | [12] 0.099 | pinometostat 0.014 | [14] 0.001 | [15] 0.072

INPP5B (UniProt P32019)
Sequence of UniProt P32019 (P32019 whole entry, looked up): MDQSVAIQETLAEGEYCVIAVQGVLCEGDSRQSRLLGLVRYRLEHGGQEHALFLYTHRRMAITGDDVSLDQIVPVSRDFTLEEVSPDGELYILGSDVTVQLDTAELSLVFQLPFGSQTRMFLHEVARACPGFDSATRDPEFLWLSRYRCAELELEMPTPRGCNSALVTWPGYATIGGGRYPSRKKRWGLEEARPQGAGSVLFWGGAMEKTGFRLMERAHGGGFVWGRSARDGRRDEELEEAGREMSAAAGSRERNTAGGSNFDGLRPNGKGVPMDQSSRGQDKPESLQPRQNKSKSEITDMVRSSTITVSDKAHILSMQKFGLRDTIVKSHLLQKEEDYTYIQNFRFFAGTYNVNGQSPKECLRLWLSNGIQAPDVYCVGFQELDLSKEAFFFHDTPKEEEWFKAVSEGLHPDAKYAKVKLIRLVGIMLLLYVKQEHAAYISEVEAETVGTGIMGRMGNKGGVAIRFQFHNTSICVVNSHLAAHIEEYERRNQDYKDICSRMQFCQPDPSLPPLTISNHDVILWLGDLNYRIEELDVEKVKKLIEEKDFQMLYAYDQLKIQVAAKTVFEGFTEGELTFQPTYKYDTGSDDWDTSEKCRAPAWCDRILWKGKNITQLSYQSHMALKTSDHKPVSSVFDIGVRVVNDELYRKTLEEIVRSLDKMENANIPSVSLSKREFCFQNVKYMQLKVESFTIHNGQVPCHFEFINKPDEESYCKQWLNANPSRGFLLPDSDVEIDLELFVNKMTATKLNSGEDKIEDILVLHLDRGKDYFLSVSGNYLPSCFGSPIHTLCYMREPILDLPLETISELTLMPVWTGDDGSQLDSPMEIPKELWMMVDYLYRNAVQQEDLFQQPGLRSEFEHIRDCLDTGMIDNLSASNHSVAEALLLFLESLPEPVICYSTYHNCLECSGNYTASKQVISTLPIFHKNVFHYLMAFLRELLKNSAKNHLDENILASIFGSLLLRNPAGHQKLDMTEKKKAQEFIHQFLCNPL
active: [12] -0.308
inactive: erlotinib -0.027 | [1] 0.056 | [2] 0.071 | [3] -0.052 | [4] 0.055 | [5] -0.018 | [6] 0.026 | [7] -0.04 | [8] -0.064 | [9] -0.039 | IRAK-1-4 Inhibitor I -0.1 | ibrutinib -0.048 | [10] -0.013 | ralimetinib 0.062 | [11] -0.053 | [13] 0.122 | pinometostat 0.101 | [14] 0.042 | [15] -0.077

ILVBL (UniProt A1L0T0)
Sequence of UniProt A1L0T0 (A1L0T0 whole entry, looked up): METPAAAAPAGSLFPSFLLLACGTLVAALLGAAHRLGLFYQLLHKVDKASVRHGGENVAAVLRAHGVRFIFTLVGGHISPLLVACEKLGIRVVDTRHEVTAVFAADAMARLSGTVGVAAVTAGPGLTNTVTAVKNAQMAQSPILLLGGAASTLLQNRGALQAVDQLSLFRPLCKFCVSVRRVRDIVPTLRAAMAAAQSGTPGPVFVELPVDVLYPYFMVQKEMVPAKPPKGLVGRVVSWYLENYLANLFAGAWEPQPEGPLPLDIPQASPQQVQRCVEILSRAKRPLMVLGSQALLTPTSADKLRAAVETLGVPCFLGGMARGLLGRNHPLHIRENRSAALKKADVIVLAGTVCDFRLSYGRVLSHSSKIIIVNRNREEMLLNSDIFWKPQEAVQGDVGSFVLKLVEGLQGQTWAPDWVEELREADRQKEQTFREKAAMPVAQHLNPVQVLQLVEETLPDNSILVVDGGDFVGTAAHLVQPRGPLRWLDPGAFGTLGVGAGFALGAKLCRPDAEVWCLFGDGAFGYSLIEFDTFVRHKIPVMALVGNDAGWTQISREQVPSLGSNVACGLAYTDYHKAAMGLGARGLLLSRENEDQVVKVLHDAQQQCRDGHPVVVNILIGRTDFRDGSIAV
inactive: erlotinib 0.027 | [1] 0.092 | [2] -0.035 | [3] -0.02 | [4] 0.178 | [5] -0.03 | [6] 0.009 | [7] -0.026 | [8] 0.014 | [9] 0.095 | IRAK-1-4 Inhibitor I 0.073 | ibrutinib 0.048 | [10] -0.027 | ralimetinib -0.075 | [11] -0.053 | [12] 0.058 | [13] -0.018 | pinometostat 0.066 | [14] -0.013 | [15] 0.025

LNPK (UniProt Q9C0E8)
Sequence of UniProt Q9C0E8 (Q9C0E8 whole entry, looked up): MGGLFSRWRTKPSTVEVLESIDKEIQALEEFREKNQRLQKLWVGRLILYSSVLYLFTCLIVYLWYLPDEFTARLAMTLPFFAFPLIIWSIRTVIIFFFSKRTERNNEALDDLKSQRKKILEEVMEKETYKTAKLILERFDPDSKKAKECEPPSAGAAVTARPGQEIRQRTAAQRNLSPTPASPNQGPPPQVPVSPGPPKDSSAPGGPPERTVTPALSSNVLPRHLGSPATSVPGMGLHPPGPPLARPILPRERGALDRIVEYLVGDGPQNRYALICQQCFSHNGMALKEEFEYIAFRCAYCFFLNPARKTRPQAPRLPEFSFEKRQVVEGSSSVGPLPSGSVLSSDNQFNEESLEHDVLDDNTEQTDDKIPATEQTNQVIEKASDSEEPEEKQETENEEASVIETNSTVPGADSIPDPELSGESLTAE
inactive: erlotinib 0.011 | [1] -0.028 | [2] 0.05 | [3] 0 | [4] -0.018 | [5] 0.058 | [6] 0 | [7] -0.02 | [8] 0.007 | [9] 0.089 | IRAK-1-4 Inhibitor I 0.041 | ibrutinib 0.013 | [10] 0.004 | ralimetinib -0.019 | [11] 0.016 | [12] 0.05 | [13] -0.011 | pinometostat -0.01 | [14] 0.016 | [15] -0.035

MCCC2 (UniProt Q9HCC0)
Sequence of UniProt Q9HCC0 (Q9HCC0 whole entry, looked up): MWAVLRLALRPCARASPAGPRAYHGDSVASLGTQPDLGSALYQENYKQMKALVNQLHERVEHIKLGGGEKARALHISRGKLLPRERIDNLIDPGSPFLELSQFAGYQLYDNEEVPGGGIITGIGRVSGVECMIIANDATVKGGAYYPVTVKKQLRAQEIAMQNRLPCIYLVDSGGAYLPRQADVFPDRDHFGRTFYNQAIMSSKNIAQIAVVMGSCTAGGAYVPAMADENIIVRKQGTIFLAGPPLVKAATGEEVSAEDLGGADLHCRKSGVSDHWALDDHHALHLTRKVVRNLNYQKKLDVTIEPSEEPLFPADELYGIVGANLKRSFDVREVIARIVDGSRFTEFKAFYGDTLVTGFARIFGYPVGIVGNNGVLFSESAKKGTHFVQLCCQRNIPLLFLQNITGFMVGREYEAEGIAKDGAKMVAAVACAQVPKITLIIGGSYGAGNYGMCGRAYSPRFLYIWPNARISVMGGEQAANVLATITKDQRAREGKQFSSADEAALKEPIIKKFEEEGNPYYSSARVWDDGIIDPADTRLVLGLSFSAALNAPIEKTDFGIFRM
inactive: erlotinib 0.019 | [1] 0.123 | [2] 0.03 | [3] 0.004 | [4] -0.04 | [5] 0.011 | [6] 0.047 | [7] 0.004 | [8] 0.004 | [9] 0.035 | IRAK-1-4 Inhibitor I 0.046 | ibrutinib 0.019 | [10] 0.047 | ralimetinib -0.015 | [11] 0.027 | [12] 0.024 | [13] -0.04 | pinometostat -0.05 | [14] 0 | [15] 0.003

LSS (UniProt P48449)
Sequence of UniProt P48449 (P48449 whole entry, looked up): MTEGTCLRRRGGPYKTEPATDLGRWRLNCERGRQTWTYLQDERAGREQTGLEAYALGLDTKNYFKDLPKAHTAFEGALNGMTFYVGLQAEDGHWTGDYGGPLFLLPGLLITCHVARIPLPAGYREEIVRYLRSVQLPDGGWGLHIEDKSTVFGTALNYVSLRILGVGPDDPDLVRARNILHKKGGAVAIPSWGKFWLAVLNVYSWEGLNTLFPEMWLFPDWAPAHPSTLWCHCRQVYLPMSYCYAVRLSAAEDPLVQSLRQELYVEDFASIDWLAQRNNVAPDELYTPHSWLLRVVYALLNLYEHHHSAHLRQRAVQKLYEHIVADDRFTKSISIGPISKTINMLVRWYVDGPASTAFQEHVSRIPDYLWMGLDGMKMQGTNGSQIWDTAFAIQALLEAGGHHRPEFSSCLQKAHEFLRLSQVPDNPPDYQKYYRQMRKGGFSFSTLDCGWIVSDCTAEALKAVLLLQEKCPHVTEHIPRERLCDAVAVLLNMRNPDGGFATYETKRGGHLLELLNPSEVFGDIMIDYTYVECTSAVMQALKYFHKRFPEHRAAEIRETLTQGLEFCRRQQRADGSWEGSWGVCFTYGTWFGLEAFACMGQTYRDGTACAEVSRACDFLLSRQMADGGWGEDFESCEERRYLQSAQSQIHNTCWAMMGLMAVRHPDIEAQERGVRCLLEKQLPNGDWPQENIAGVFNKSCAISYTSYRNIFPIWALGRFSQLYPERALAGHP
inactive: erlotinib 0.293 | [1] 0.073 | [2] -0.029 | [3] 0.051 | [4] 0.128 | [5] 0.069 | [6] -0.005 | [7] 0.081 | [8] 0.005 | [9] 0.089 | IRAK-1-4 Inhibitor I -0.119 | ibrutinib -0.087 | [10] -0.084 | ralimetinib 0.147 | [11] 0.099 | [12] 0.199 | [13] 0.077 | pinometostat -0.116 | [14] -0.022 | [15] -0.195
